Results as given in PubChem BioAssay AID602385 (Sanford-Burnham Center for Chemical Genomics, 2012).
Screen size: about 2,300 compounds; about 180 (7.8%) were called active. Shown is part of a subset that was picked to be rich in actives. Values without a mark were called inactive.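 How the source made its calls: active means average inhibition of at least 30% in the single-concentration confirmation test; inactive means the rest.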

Molecular target: DNA (cytosine-5)-methyltransferase 1 (Homo sapiens) (UniProt P26358)
Experiment: DNMT1 methyltransferase inhibitor retest, confirmation, biochemical, molecular beacon, fluorescence, single concentration (AID 602385)
Details: DNMT1 molecular beacon HinP1I cleavage, at 10 µM, active compounds read high

DNA (cytosine-5)-methyltransferase 1 (Homo sapiens), sequence (P26358 504-1616 limits assumed): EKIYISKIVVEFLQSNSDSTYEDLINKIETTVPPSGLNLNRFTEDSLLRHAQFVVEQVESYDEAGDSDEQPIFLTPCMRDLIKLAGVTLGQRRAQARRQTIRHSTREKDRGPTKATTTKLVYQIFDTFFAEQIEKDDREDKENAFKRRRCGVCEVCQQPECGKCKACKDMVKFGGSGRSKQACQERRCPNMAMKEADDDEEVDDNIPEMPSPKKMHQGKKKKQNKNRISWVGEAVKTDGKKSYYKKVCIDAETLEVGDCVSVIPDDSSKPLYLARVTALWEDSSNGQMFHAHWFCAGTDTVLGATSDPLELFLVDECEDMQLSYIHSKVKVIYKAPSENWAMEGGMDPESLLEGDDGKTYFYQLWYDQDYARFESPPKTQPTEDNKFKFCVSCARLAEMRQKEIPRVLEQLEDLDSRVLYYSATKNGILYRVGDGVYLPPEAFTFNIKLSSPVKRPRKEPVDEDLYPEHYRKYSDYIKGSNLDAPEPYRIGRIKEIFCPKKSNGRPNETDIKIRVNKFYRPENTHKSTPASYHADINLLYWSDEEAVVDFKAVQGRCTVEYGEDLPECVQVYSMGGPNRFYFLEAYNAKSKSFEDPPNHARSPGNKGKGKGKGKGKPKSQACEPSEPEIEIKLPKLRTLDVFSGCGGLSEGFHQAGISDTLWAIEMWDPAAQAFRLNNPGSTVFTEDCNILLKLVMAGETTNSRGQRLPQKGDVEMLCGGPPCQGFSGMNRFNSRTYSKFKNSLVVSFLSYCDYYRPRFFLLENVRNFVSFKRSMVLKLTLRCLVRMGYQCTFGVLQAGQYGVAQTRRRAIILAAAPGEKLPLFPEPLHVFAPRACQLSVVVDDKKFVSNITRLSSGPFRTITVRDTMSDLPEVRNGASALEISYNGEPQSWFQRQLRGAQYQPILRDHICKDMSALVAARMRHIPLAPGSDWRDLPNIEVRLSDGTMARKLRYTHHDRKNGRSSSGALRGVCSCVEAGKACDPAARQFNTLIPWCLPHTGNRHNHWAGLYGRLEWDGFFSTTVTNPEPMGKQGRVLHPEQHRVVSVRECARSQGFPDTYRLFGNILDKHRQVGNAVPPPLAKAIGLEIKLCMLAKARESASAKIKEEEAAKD

Q: How did the inhibition turn out when `Cc1c(C(=O)O)cccc1-n1c(C)cc(/C=C2\C(=O)NC(=O)N(c3ccc4c(c3)OCO4)C2=O)c1C` was run?
A: The inhibition was 35.1% (active).

Q: Which inhibition does the source give for `CC1=C(C(=O)Nc2ccccc2)SCCO1` here?
A: Its inhibition is 6.68%.

Q: With `O=C1NC(=O)N(Cc2ccco2)C(=O)/C1=C\c1ccc(-c2ccc(F)cc2)o1` as the compound, how does the inhibition read?
A: Its inhibition is 8.93%.
